# Experimental data published in ChEMBL document CHEMBL1201862, “PubChem BioAssay data set” (2004).
# About 2,100 (0.53%) of roughly 400,000 compounds were called active. Not shown: some 14% with an inconclusive outcome. The rule behind the calls is not given here. The full list was thinned out, with actives kept by preference.
# Molecular target: Ataxin-2 (Homo sapiens) (UniProt Q99700)
# Assay: qHTS for Inhibitors of ATXN expression.
# Format: functional
# Chain of Ataxin-2 (Homo sapiens) (Q99700 whole entry): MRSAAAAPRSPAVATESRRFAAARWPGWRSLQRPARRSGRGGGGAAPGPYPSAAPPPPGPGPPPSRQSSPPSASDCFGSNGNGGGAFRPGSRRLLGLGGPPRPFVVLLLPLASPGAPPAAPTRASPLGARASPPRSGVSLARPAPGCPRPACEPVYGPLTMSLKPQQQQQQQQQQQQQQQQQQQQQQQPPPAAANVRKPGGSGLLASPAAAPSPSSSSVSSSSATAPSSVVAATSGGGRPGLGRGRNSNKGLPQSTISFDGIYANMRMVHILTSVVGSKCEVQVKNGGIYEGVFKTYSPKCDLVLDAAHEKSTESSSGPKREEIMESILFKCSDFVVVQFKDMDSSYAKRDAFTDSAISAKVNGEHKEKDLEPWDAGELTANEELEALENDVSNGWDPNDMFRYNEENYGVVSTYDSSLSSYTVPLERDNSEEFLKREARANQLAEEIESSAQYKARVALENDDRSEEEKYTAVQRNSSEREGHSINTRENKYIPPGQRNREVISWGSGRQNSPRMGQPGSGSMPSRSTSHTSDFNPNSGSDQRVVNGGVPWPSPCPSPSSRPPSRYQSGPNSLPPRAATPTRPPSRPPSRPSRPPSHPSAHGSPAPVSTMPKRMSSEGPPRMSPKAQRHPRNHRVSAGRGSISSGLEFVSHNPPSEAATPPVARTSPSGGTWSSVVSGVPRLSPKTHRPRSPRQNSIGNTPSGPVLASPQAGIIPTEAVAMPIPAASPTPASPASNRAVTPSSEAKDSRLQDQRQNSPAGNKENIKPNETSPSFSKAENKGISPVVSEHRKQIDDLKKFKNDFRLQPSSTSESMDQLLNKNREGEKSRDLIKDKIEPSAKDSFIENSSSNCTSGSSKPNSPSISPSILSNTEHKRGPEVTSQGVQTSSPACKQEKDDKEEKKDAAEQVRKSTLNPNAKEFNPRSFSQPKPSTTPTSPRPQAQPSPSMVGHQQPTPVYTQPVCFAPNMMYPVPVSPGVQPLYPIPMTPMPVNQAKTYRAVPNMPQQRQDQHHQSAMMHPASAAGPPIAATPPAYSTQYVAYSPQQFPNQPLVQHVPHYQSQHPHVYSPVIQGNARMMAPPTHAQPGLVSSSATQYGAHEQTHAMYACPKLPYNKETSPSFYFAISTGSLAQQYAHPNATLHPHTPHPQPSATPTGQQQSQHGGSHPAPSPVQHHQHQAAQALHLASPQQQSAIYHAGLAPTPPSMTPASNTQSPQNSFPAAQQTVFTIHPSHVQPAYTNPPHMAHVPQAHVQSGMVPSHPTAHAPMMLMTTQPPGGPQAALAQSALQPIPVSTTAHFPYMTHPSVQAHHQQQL
row,Compound,Potency
1,CCCC(=O)NCCc1nc2cc([N+](=O)[O-])ccc2n1C,inactive
2,COc1ccc(-c2coc3cc4oc(=O)c5ccccc5c4cc23)cc1F,8.91 µM (active)
3,CN1CCN(c2ccc(NC(=O)c3sc4ccccc4c3Cl)cc2)CC1,inactive
4,CC(C)(C)c1ccc(C(=O)N2CCC(=O)N(C(COCc3ccccc3)Cc3ccccc3)CC2)cc1 (stereo unspecified),28.2 µM (active)
5,COc1ccc(-c2cc3ccc(O)c(CN4CCCCC4C)c3oc2=O)cc1OC (stereo unspecified),inactive
6,Cc1c(OC(C)C(=O)NCCN2CCOCC2)ccc2c3c(c(=O)oc12)CCC3 (stereo unspecified),inactive
7,Cc1nnc(N2CCCC(C(=O)NCCN(C)C)C2)c2nn(-c3ccccc3)c(C)c12 (stereo unspecified),44.7 µM (active)
8,C/C(=N/NC(=O)c1ccncc1)c1cc2ccc(O)cc2oc1=O,inactive
9,Cc1cccn2c(=O)c3cc(C#N)c(=O)n(CCCN4CCOCC4)c3nc12,inactive
10,Cc1cc(S(=O)(=O)NC2CC(C)(C)NC(C)(C)C2)c(Cl)cc1Cl,inactive
11,COc1ccc(Cl)cc1CC1(C)C(=O)Nc2ccc(S(=O)(=O)NC3CCCCC3)cc21 (stereo unspecified),35.5 µM (active)
12,O=C1CCC[C@@H]2C[C@@]3(C[C@@H]4CCN1[C@H]24)Nc1cc(Cl)c(Cl)cc1N=C3NCc1ccccc1,35.5 µM (active)
13,O=C(Nc1ccc2nc(-c3ccco3)c(-c3ccco3)nc2c1)N1CCCCCC1,inactive
14,COC(=O)c1ccc(N2C(c3cc(OC)cc(OC)c3)=Cc3ccc(-c4ccc(C(N)=O)cc4)cc3C2CC(=O)C2CC2)cc1 (stereo unspecified),inactive
15,COc1cccc(-c2ccc3c(N)c(C(=O)c4ccc(Br)cc4)sc3n2)c1,inactive
16,CC(C)c1ccccc1OCCCN1CCCC1,inactive
17,Cc1ccc(C(=O)OCC(=O)Nc2nc(-c3ccccc3)cs2)cc1NC(=O)c1ccco1,inactive
18,Cc1nn(-c2ccccc2)c(Cl)c1C(=O)N1CCN(c2ncnc3c2cnn3-c2ccccc2)CC1,31.6 µM (active)
19,COc1ccc(-c2sc3cc4c(cc3c2C#CC2(N)CCCCC2)OCO4)cc1,39.8 µM (active)
20,CCOc1ccc(N2CC(C(=O)Nc3ccc(S(=O)(=O)NCC4CCCO4)cc3)CC2=O)cc1 (stereo unspecified),inactive
21,Nc1cc(Cl)nc(N/N=C/c2c(O)ccc3ccccc23)n1,inactive
22,Cc1nnc(N/N=C/c2ccc(-c3ccc(Br)cc3)o2)n1N,inactive
23,COc1ccccc1CCn1cnc(Cc2ccccc2)c1C(C)C,39.8 µM (active)
24,Nc1[nH]c(C(=O)c2ccccc2)c(-c2ccc(Cl)c(F)c2)c1C(=O)NCCc1c[nH]c2ccccc12,35.5 µM (active)
25,Clc1cccc(-c2nc(NCCCN3CCOCC3)c3ccccc3n2)c1,inactive
26,CCOC(=O)COc1ccccc1/C=C\[N+](=O)[O-],6.31 µM (active)

row,Compound,Potency
1,c1cc2c(cc1C1CCCCC1)c1c3n2CCCNC3CCC1 (stereo unspecified),39.8 µM (active)
2,CC1CCCCC1NC(=O)CCn1c(=S)[nH]c2ccccc2c1=O (stereo unspecified),inactive
3,COc1ccccc1/C=C/CN1CCC(CO)(Cc2ccccc2)CC1,inactive
4,COc1cc(/C=C(\C#N)c2nc3ccccc3[nH]2)cc(Cl)c1OCc1ccccc1Cl,inactive
5,CCN(CC)C(=O)c1cc(-c2ccc3c(c2)OCO3)on1,inactive
6,CNC(=O)c1ccc(-c2sc3nc(N4CCOCC4)c4c(c3c2N)CC(C)(C)OC4)o1,inactive
7,CCOCCCn1c(=N)c(C(=O)NCCN2CCOCC2)cc2c(=O)n3cccc(C)c3nc21,inactive
8,Cc1cc(N2CCN(c3ccc(C(F)(F)F)cc3[N+](=O)[O-])CC2)c2ccccc2n1,inactive
9,O=C(Nc1ccc(-c2csc(Nc3cccc(C(F)(F)F)c3)n2)cc1)c1cccc(C(F)(F)F)c1,20 µM (active)
10,Cc1ccc(C(=O)O)cc1-c1ccc(/C=C2\SC(=O)N(CC(=O)Nc3ccccc3)C2=O)o1,inactive
11,C=CC[C@@H](CC(=O)N[C@H](CO)Cc1ccccc1)C(=O)N[C@H](COC(=O)[C@@H](CC=C)Cc1ccc(F)cc1)Cc1c[nH]c2ccccc12,25.1 µM (active)
12,COc1cc(Br)cc(/C=N/NC(=O)Cc2ccccc2)c1O,inactive
13,COc1cc(/C=C2/C(=N)N3N=C(CC(=O)N4CCOCC4)SC3=NC2=O)ccc1OCc1ccccc1,inactive
14,O=C(O)c1ccccc1-c1ccccc1C(=O)Nc1ccc2c(c1)nc(O)c1ccccc12,inactive
15,CN(CCc1ccccc1)C(C(=O)Nc1ccc2c(c1)OCCO2)c1ccnc2ccccc12 (stereo unspecified),35.5 µM (active)
16,CCn1c(C(C)NC(C)=O)nc2ccccc21 (stereo unspecified),inactive
17,COc1cc(/C=C2/CCC/C(=C\c3cc(O)c(OC)c(Cl)c3)C2=O)cc(Cl)c1O,39.8 µM (active)
18,Cc1ccc(NC(=O)C2CCC(C(C)(C)C)CC2)cc1S(=O)(=O)N1CCOCC1 (stereo unspecified),31.6 µM (active)
19,O=C(N/N=C/c1ccc(N2CCOCC2)cc1)c1ccccc1OCCOc1ccccc1,inactive
20,COc1ccc(CNCCSc2nnnn2C)c(OC)c1OC,inactive
21,CCOCCCn1/c(=N/C(=O)c2cccnc2)c(C(=O)OCC)cc2c(=O)n3ccccc3nc21,inactive
22,C/C(=N\OCC(=O)Nc1ccccc1C(=O)O)c1cccs1,inactive
23,CCOC(=O)C1=C(CN2CCN(c3ccc(OC)cc3)CC2)NC(=O)NC1c1ccc(Cl)cc1 (stereo unspecified),39.8 µM (active)
24,COCc1cc(=O)oc2cc(NS(=O)(=O)c3ccc(C)cc3)ccc12,inactive
25,N#Cc1sc2nc(-c3cccs3)cc(-c3ccccc3)c2c1N,inactive
26,COc1ccc(-c2cc3ccc(O)c(CN4CCC(C)CC4)c3oc2=O)cc1OC,inactive

row,Compound,Potency
1,CCOc1cc(/C=C(\C#N)c2nc(-c3cccs3)c(NC(C)=O)s2)ccc1O,inactive
2,N=c1c(C(=O)NCC2CCCO2)cc2c(=O)n3ccccc3nc2n1Cc1ccc(Cl)cc1 (stereo unspecified),inactive
3,CCOC1=C2CN(S(=O)(=O)c3ccc(C)cc3)[C@H](c3cccc4ccccc34)C[C@H]2C(C#N)(C#N)C(C#N)(C#N)C1,12.6 µM (active)
4,CCCCN(C(=O)CSc1nnc2ccccn12)c1c(N)n(Cc2ccccc2)c(=O)[nH]c1=O,inactive
5,C#CCOCCOCCOCCNc1nc(N2CCN(C(=O)CCCCCCCCCCNC(=O)[C@@H](CCC(=O)O)n3cc(CCCCCN)nn3)CC2)nc(N2CCN(C(=O)CCCCCCCCCCNC(=O)[C@H](CCCCN)n3cc(C[C@@H](C)CC)nn3)CC2)n1,31.6 µM (active)
6,O=C1OCCN1C(=O)[C@H]1[C@H](c2ccc(Cl)cc2)C(c2cccc(Cl)c2)=NN1c1ccc(Br)cc1,inactive
7,CC(=O)c1ccccc1NCC(=O)Nc1ccc(C)cc1,inactive
8,NC(Cc1ccc(Cl)cc1)c1csc(Nc2cc(Oc3ccccc3)ncn2)n1 (stereo unspecified),35.5 µM (active)
9,COc1ccc(-c2cc3ccc(OC(C)C(=O)O)cc3oc2=O)cc1 (stereo unspecified),inactive
10,COc1cccc(CN2CCNC(=O)C2CC(=O)NC2CCOCC2)c1OC (stereo unspecified),inactive
11,CCOC(=O)C1CCN(S(=O)(=O)c2ccc3c4c(cccc24)C(=O)N3)CC1,inactive
12,COc1ccc2sc(-c3ccc(N(C)C)cc3)c(C#CC(C)(C)O)c2c1,inactive
13,CCOC(=O)c1cc2ccc(OC(=O)c3ccco3)cc2oc1=O,inactive
14,O=C(Oc1ccc(Cl)c2cccnc12)c1cccnc1,inactive
15,COC(=O)Cc1c(C)c2ccc3c(c2oc1=O)CN(Cc1ccc(C)cc1)CO3,inactive
16,CCOc1ccc(-n2c(C)cc(/C=N/NC(=O)C(N)=O)c2C)cc1,inactive
17,C/C(CC(=O)Nc1ccc2c(c1)OCCO2)=N\NC(=O)COc1ccccc1C,inactive
18,O=C(N/N=C/c1ccc(N2CCOCC2)cc1)c1ccc(NS(=O)(=O)c2cccs2)cc1,inactive
19,CCSc1nnc(NC(=O)CSc2nc3c(cc2C#N)CCCC3)s1,inactive
20,Nc1c(C(=O)NCc2ccc(Cl)cc2)sc2nc(-c3ccc(F)cc3)ccc12,inactive
21,C=CCn1c(S)nnc1-c1ccc2ncccc2c1,inactive
22,O=C(N[C@@H](Cc1ccccc1)C(=O)OCc1ccccc1)c1ccco1,inactive
23,Cc1cc(Cl)n2c(nc3ccccc32)c1C#N,inactive
24,COc1cccc2cc(C(=O)C3=C(O)C(=O)N(CCN(C)C)C3c3ccc(Cl)cc3)oc12 (stereo unspecified),inactive
25,COc1ccc(C(CCN(Cc2ccc(OC)c(OC)c2)C(=O)CCl)c2ccccc2)cc1 (stereo unspecified),31.6 µM (active)
26,CCN(CC)c1ccc(/C=N/NC(=O)c2cccc(S(=O)(=O)Nc3ccccc3OC)c2)c(O)c1,inactive

row,Compound,Potency
1,O=C(CCCCCn1c(=S)[nH]c2ccc(N3CCOCC3)cc2c1=O)NCc1cccc(Cl)c1,inactive
2,O=C1N=C(N2CCN(c3ccccc3)CC2)S/C1=C/c1ccco1,inactive
3,CCN(CC)CCOc1ccc2c(c1)C(=NNC(=O)c1ccccn1)c1cc(OCCN(CC)CC)ccc1-2,39.8 µM (active)
4,Cc1ccc(-c2nn(-c3ccccc3)cc2/C=C(\C#N)c2cccc(C#N)c2)o1,inactive
5,CCc1nc2sc(C(C)=O)c(N)c2c2c1CCCC2,inactive
6,NNC(=O)c1cc2c(N3CCC(Cc4ccccc4)CC3)ncnc2s1,inactive
7,COc1ccc(-c2noc(CSc3nnc(Cc4ccccc4)n3-c3ccc(F)cc3)n2)cc1,39.8 µM (active)
8,O=C(CSc1ccc(F)cc1)Nc1ccccc1Br,inactive
9,N#Cc1ccccc1Cn1cc(/C=N/Nc2ccc([N+](=O)[O-])cn2)c2ccccc21,inactive
10,O=C(Oc1c(-c2ccco2)oc2ccccc2c1=O)c1cccnc1,inactive
11,COc1ccccc1NC(=O)Nc1nc(C(N)Cc2ccc(C(F)(F)F)cc2)cs1 (stereo unspecified),39.8 µM (active)
12,C/C(=N\NC(=O)c1ccc(CN2CCOCC2)cc1)c1ccc([N+](=O)[O-])cc1,inactive
13,CCCCCCCCOC(=O)c1cc([N+](=O)[O-])c(Sc2[nH]cnc3ncnc2-3)c([N+](=O)[O-])c1,22.4 µM (active)
14,OC[C@@H]1[C@@H](c2ccccc2)C(c2ccc(F)cc2)=NN1c1ccccc1,inactive
15,CCc1cnc(Nc2nc(C(N)Cc3ccc(Cl)cc3)cs2)nc1 (stereo unspecified),35.5 µM (active)
16,O=C(O)c1cccc(N2C(=O)c3cccc4c(Cl)ccc(c34)C2=O)c1,inactive
17,CN(CC(=O)Nc1cccc(C(F)(F)F)c1)S(=O)(=O)c1ccc2[nH]c3c(c2c1)CCCC3,35.5 µM (active)
18,CCCOc1ccccc1NC(=O)/C=C/C(N)=O,35.5 µM (active)
19,C=CCNC(=O)C(C#N)c1nc2ccccc2nc1N1CCCCCC1 (stereo unspecified),inactive
20,COc1cccc(CNC(=O)c2cc(S(=O)(=O)N3CCCC3)cn2C)c1,inactive
21,Cc1csc(NC(=O)c2c(-c3ccccc3)noc2C)n1,inactive
22,Cc1cnc(NC(=O)CSc2nnc3ncccn23)s1,inactive
23,CC(=O)Nc1ccc(C2=NN(c3ccccc3)C(c3cccs3)C2)cc1 (stereo unspecified),inactive
